# About 85 (1%) of roughly 5,700 compounds were called active. No stated cut-off is given here; in the data, active means p53-positive nuclei above about 36% (passing the limit was not always enough); inactive means the rest. This excerpt belongs to a sample that is enriched for actives.
# Experiments:
# [1] = p53 stabilisation in HPV-positive human cells, imaging, p53-positive nuclei imaging, 24 h, 48 h (AID 1508601); conditions: 24/48 h
# [2] = biological target: Cellular tumor antigen p53 (Homo sapiens) (UniProt P04637); experiment: as above; conditions: 24/48 h, stronger effect = higher value
# [3] = measured here: cell number at 24 h, concentration not given here
# [4] = measured here: cell number at 48 h, concentration not given here
# [5] = measured here: p53 positive nuclei at 24 h, concentration not given here
# [6] = measured here: cell number at 24 h, Library stock concentration: 10 mM
# [7] = measured here: cell number at 48 h, Library stock concentration: 10 mM
# [8] = Library stock concentration: 10 mM
# [9] = measured here: p53 positive nuclei at 24 h, Library stock concentration: 10 mM
# [10] = measured here: cell number at 24 h, Library stock concentration: 80 uM
# [11] = measured here: cell number at 24 h, Library stock concentration: 400 uM
# [12] = measured here: cell number at 24 h, Library stock concentration: 2 mM
# [13] = measured here: cell number at 48 h, Library stock concentration: 80 uM
# [14] = measured here: cell number at 48 h, Library stock concentration: 400 uM
# [15] = measured here: cell number at 48 h, Library stock concentration: 2 mM
# [16] = Library stock concentration: 80 uM
# [17] = Library stock concentration: 400 uM
# [18] = Library stock concentration: 2 mM
# [19] = measured here: p53 positive nuclei at 24 h, Library stock concentration: 80 uM
# [20] = measured here: p53 positive nuclei at 24 h, Library stock concentration: 400 uM
# [21] = measured here: p53 positive nuclei at 24 h, Library stock concentration: 2 mM
# Cellular tumor antigen p53 (Homo sapiens), sequence (P04637 whole entry, looked up): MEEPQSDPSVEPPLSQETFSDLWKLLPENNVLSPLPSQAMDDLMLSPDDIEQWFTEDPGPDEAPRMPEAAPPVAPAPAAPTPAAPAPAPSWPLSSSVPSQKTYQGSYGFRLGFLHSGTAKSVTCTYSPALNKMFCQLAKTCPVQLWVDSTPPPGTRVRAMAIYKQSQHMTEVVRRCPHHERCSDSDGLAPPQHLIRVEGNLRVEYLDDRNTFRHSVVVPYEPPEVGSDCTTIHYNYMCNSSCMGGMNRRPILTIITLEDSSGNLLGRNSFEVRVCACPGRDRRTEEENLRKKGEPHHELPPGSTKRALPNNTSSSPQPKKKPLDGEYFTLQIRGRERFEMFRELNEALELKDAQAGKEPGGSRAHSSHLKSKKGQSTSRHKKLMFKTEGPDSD
smiles,measurement,setting,value
CC[C@@]1(O)C[C@H](O[C@H]2C[C@H](N(C)C)[C@H](O)[C@H](C)O2)c2c(cc3c(c2O)C(=O)c2c(O)ccc(O)c2C3=O)[C@H]1C(=O)OC,"nuclei count, normalised",[1]; [3],29.9%
same,"nuclei count, normalised",[1]; [4],15.5%
same,"p53-positive nuclei, normalised",[2]; concentration not given here,92.8% (active)
same,"p53-positive nuclei, normalised",[2]; [5],88.5%
CC[C@@]1(O)C[C@H](O[C@H]2C[C@H](N(C)C)[C@H](O)[C@H](C)O2)c2c(cc3c(c2O)C(=O)c2c(O)cccc2C3=O)[C@H]1C(=O)OC,"nuclei count, normalised",[1]; [3],50.2%
same,"nuclei count, normalised",[1]; [4],38.4%
same,"p53-positive nuclei, normalised",[2]; concentration not given here,27.4% (inactive)
same,"p53-positive nuclei, normalised",[2]; [5],16.3%
CC[C@@]1(O)C[C@H](O)c2c(cc3c(c2O)C(=O)c2c(O)ccc(O)c2C3=O)[C@H]1C(=O)OC,"nuclei count, normalised",[1]; [3],83.7%
same,"nuclei count, normalised",[1]; [4],84%
same,"p53-positive nuclei, normalised",[2]; concentration not given here,23.5% (inactive)
same,"p53-positive nuclei, normalised",[2]; [5],4.09%
CCCCC/C=C\C/C=C\C/C=C\C/C=C\CCCC(=O)Nc1cccc([N+](=O)[O-])c1,"nuclei count, normalised",[1]; [3],108%
same,"nuclei count, normalised",[1]; [4],112%
same,"p53-positive nuclei, normalised",[2]; concentration not given here,-0.154% (inactive)
same,"p53-positive nuclei, normalised",[2]; [5],-0.0854%
CN1CCC(N(C)CCC2CCOCC2)CC1,"nuclei count, normalised",[1]; [3],102%
same,"nuclei count, normalised",[1]; [4],105%
same,"p53-positive nuclei, normalised",[2]; concentration not given here,-0.0157% (inactive)
same,"p53-positive nuclei, normalised",[2]; [5],-0.151%
CN1C(=O)[C@@]23C[C@]4([C@]56C[C@@]78SS[C@@](CO)(C(=O)N7[C@@H]5Nc5ccccc56)N(C)C8=O)c5ccccc5N[C@H]4N2C(=O)[C@]1(CO)SS3,"nuclei count, normalised","[1]; measured here: cell number at 24 h, Library stock concentration: 500 nM",119%
same,"nuclei count, normalised","[1]; measured here: cell number at 24 h, Library stock concentration: 1.5 uM",109%
same,"nuclei count, normalised","[1]; measured here: cell number at 24 h, Library stock concentration: 4.6 uM",104%
same,"nuclei count, normalised","[1]; measured here: cell number at 24 h, Library stock concentration: 13.7 uM",98.9%
same,"nuclei count, normalised","[1]; measured here: cell number at 24 h, Library stock concentration: 41 uM",67.2%
same,"nuclei count, normalised","[1]; measured here: cell number at 24 h, Library stock concentration: 123 uM",42.7%
same,"nuclei count, normalised","[1]; measured here: cell number at 24 h, Library stock concentration: 370 uM",46.4%
same,"nuclei count, normalised","[1]; measured here: cell number at 24 h, Library stock concentration: 1.111 mM",36.8%
same,"nuclei count, normalised","[1]; measured here: cell number at 24 h, Library stock concentration: 3.333 mM",34.9%
same,"nuclei count, normalised",[1]; [6],41.7%
same,"nuclei count, normalised","[1]; measured here: cell number at 48 h, Library stock concentration: 500 nM",117%
same,"nuclei count, normalised","[1]; measured here: cell number at 48 h, Library stock concentration: 1.5 uM",107%
same,"nuclei count, normalised","[1]; measured here: cell number at 48 h, Library stock concentration: 4.6 uM",101%
same,"nuclei count, normalised","[1]; measured here: cell number at 48 h, Library stock concentration: 13.7 uM",85.5%
same,"nuclei count, normalised","[1]; measured here: cell number at 48 h, Library stock concentration: 41 uM",44.9%
same,"nuclei count, normalised","[1]; measured here: cell number at 48 h, Library stock concentration: 123 uM",30.9%
same,"nuclei count, normalised","[1]; measured here: cell number at 48 h, Library stock concentration: 370 uM",32.7%
same,"nuclei count, normalised","[1]; measured here: cell number at 48 h, Library stock concentration: 1.111 mM",24.5%
same,"nuclei count, normalised","[1]; measured here: cell number at 48 h, Library stock concentration: 3.333 mM",23.4%
same,"nuclei count, normalised",[1]; [7],27.3%
same,"p53-positive nuclei, normalised",[2]; Library stock concentration: 500 nM,0.0843% (inactive)
same,"p53-positive nuclei, normalised",[2]; Library stock concentration: 1.5 uM,0.192% (inactive)
same,"p53-positive nuclei, normalised",[2]; Library stock concentration: 4.6 uM,0.185% (inactive)
same,"p53-positive nuclei, normalised",[2]; Library stock concentration: 13.7 uM,1.67% (inactive)
same,"p53-positive nuclei, normalised",[2]; Library stock concentration: 41 uM,83.6% (active)
same,"p53-positive nuclei, normalised",[2]; Library stock concentration: 123 uM,95.7% (active)
same,"p53-positive nuclei, normalised",[2]; Library stock concentration: 370 uM,94.5% (active)
same,"p53-positive nuclei, normalised",[2]; Library stock concentration: 1.111 mM,72.8% (active)
same,"p53-positive nuclei, normalised",[2]; Library stock concentration: 3.333 mM,12.8% (inactive)
same,"p53-positive nuclei, normalised",[2]; [8],7.98% (inactive)
same,"p53-positive nuclei, normalised","[2]; measured here: p53 positive nuclei at 24 h, Library stock concentration: 500 nM",-0.114%
same,"p53-positive nuclei, normalised","[2]; measured here: p53 positive nuclei at 24 h, Library stock concentration: 1.5 uM",-0.173%
same,"p53-positive nuclei, normalised","[2]; measured here: p53 positive nuclei at 24 h, Library stock concentration: 4.6 uM",0.0127%
same,"p53-positive nuclei, normalised","[2]; measured here: p53 positive nuclei at 24 h, Library stock concentration: 13.7 uM",13.4%
same,"p53-positive nuclei, normalised","[2]; measured here: p53 positive nuclei at 24 h, Library stock concentration: 41 uM",101%
same,"p53-positive nuclei, normalised","[2]; measured here: p53 positive nuclei at 24 h, Library stock concentration: 123 uM",116%
same,"p53-positive nuclei, normalised","[2]; measured here: p53 positive nuclei at 24 h, Library stock concentration: 370 uM",117%
same,"p53-positive nuclei, normalised","[2]; measured here: p53 positive nuclei at 24 h, Library stock concentration: 1.111 mM",105%
same,"p53-positive nuclei, normalised","[2]; measured here: p53 positive nuclei at 24 h, Library stock concentration: 3.333 mM",30.1%
same,"p53-positive nuclei, normalised",[2]; [9],12.6%
NCCc1ccccc1Br,"nuclei count, normalised",[1]; [10],86.4%
same,"nuclei count, normalised",[1]; [11],90.6%
same,"nuclei count, normalised",[1]; [12],89.9%
same,"nuclei count, normalised",[1]; [6],98.5%
same,"nuclei count, normalised",[1]; [13],92.2%
same,"nuclei count, normalised",[1]; [14],90.8%
same,"nuclei count, normalised",[1]; [15],95%
same,"nuclei count, normalised",[1]; [7],98.1%
same,"p53-positive nuclei, normalised",[2]; [16],0.0704% (inactive)
same,"p53-positive nuclei, normalised",[2]; [17],0.0834% (inactive)
same,"p53-positive nuclei, normalised",[2]; [18],0.0298% (inactive)
same,"p53-positive nuclei, normalised",[2]; [8],0.0211% (inactive)
same,"p53-positive nuclei, normalised",[2]; [19],0.101%
same,"p53-positive nuclei, normalised",[2]; [20],0.248%
same,"p53-positive nuclei, normalised",[2]; [21],-0.0657%
same,"p53-positive nuclei, normalised",[2]; [9],-0.0492%
CN1CCC(C(=O)c2cccc(NC(=O)c3c(F)cc(F)cc3F)n2)CC1,"nuclei count, normalised",[1]; [10],126%
same,"nuclei count, normalised",[1]; [11],115%
same,"nuclei count, normalised",[1]; [12],121%
same,"nuclei count, normalised",[1]; [6],116%
same,"nuclei count, normalised",[1]; [13],118%
same,"nuclei count, normalised",[1]; [14],108%
same,"nuclei count, normalised",[1]; [15],108%
same,"nuclei count, normalised",[1]; [7],105%
same,"p53-positive nuclei, normalised",[2]; [16],-0.0182% (inactive)
same,"p53-positive nuclei, normalised",[2]; [17],-0.00116% (inactive)
same,"p53-positive nuclei, normalised",[2]; [18],-0.0434% (inactive)
same,"p53-positive nuclei, normalised",[2]; [8],-0.0859% (inactive)
same,"p53-positive nuclei, normalised",[2]; [19],-0.0846%
same,"p53-positive nuclei, normalised",[2]; [20],0.109%
same,"p53-positive nuclei, normalised",[2]; [21],0.0583%
same,"p53-positive nuclei, normalised",[2]; [9],-0.136%
